Measurements taken from article PMC4336329 (PLoS ONE, 2015).
Among all 310,000 compounds or so, about 14,000 (4.5%) showed an effect of 50% or more. Effects have a minus sign here. The full list was thinned out, with strong results kept by preference.

Each compound was assayed against human ether-à-go-go-related gene (hERG) potassium channel (human, UniProt Q12809) (assay: primary screen, population patch clamp on CHO cells stably expressing hERG; higher = less effect of the substance).
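Note: peak tail current of the secondary pulse compared with the same well before compound.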

human ether-à-go-go-related gene (hERG) potassium channel, sequence (Q12809 whole entry, looked up): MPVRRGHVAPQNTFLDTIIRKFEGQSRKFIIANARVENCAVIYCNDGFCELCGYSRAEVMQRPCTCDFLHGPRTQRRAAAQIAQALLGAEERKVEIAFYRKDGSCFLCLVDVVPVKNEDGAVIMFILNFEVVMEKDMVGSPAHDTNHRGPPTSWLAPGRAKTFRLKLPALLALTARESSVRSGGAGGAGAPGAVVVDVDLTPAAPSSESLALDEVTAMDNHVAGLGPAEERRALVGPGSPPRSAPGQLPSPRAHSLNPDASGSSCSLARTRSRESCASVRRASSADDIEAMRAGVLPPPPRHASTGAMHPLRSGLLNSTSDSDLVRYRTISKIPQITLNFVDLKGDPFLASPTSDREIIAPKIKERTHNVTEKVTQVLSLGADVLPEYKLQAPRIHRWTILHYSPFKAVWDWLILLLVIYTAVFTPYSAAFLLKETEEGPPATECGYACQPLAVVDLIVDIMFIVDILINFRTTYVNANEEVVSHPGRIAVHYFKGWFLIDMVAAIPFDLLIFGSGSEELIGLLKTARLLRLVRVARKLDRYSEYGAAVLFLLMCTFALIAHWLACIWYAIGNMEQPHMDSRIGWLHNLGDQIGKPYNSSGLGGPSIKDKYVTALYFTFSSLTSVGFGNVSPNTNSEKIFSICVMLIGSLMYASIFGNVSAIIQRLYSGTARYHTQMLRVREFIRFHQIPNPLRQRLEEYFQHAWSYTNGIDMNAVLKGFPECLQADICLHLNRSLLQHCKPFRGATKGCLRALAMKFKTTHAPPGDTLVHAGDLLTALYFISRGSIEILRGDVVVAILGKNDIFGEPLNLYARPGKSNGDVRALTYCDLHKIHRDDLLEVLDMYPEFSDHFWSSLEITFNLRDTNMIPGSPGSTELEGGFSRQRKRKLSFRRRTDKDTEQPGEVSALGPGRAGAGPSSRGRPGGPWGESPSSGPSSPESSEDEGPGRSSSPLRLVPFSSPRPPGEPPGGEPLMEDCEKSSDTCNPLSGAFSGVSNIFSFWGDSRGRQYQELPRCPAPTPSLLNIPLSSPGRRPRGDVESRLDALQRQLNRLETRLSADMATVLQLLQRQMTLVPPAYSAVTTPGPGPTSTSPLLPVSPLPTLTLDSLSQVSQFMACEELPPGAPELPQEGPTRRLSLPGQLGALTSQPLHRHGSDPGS

Row | Compound | hERG current change (%, negative = inhibition) at 10uM [%]
1 | CCc1ccc(-c2nc(CS(=O)CC(=O)NC3CCCCCC3)c(C)o2)cc1 (centres unmarked) | -7.44
2 | CCn1c(SCC(=O)Nc2ccccc2)nc2nc3c(cc2c1=O)COC(C)(C)C3 | -61.8
3 | CC1CN(S(=O)(=O)c2cccc(C(=O)NCCCn3ccnc3)c2)CC(C)O1.Cl (centres unmarked) | 6.18
4 | C/C(=N\NC(=O)Nc1ccccc1)c1ccccc1 | 9.14
5 | O=C(c1ccco1)c1cn[nH]c1-c1ccc(Cl)cc1O | -8.52
6 | CN(C)CC1CCCCC1OC(=O)c1ccc(Cl)c(Cl)c1.Cl (centres unmarked) | -52.1
7 | Cc1ccc(OCc2nc(C#N)c(N3CCCCC3)o2)cc1 | -4.24
8 | CN(CC(=O)Nc1ccc(F)c(F)c1F)C(=O)c1ccc(-n2cncn2)cc1 | -63.8
9 | COc1ccc(-c2cc(C(=O)N(C)CCc3ccc(OC)c(OC)c3)c3ccccc3n2)cc1 | -29.4
10 | COc1ccc(C(CNC(=O)c2cccc(S(=O)(=O)Nc3ccccc3OC)c2)N2CCOCC2)cc1 (centres unmarked) | -46.1
11 | Cc1onc(-c2c(F)cccc2Cl)c1C(=O)NCc1cccs1 | -21.2
12 | COc1ccc(C2c3c(ncn(CCCN4CCOCC4)c3=N)Oc3ccc4ccccc4c32)cc1OC (centres unmarked) | -51.3
13 | Cc1ccc(C2=NN(CC(=O)NCCC(C)C)C(=O)CC2)cc1 | 4.58
14 | O=C(NCCc1nnc2ccc(NCc3ccccc3Cl)nn12)c1ccccc1 | 10.4
15 | Cc1cc2nc(C)n(CCCN)c2cc1C.Cl | -0.0557
16 | COCCN(CC1CCCN(C2Cc3ccccc3C2)C1)C(=O)CCSC (centres unmarked) | -45.8
17 | Cc1cc(C(=O)N/N=C/c2ccco2)n[nH]1 | 31.6
18 | Cc1ccc(S(=O)(=O)Nc2cc(C)c(O)c(Sc3n[nH]c(C)n3)c2)cc1 | 2.79
19 | C[C@@H]1C(=O)O[C@H]2[C@H]1CC[C@@]1(C)C(=O)C=C[C@@](C)(O)[C@H]21 | 15.6
20 | NC1=NC(=O)/C(=C\c2ccc(-c3ccc(Cl)cc3)o2)S1 | 9.15
21 | Cc1ccc(N/C(N)=N/c2nc(C)cc(C)n2)cc1 | -68.7
22 | C[C@H](NCCc1ccc(O)cc1)[C@H](O)c1ccc(O)cc1.Cl | 6.27
23 | O=C(c1ccc(N2CCOCC2)c([N+](=O)[O-])c1)N1CCN(S(=O)(=O)c2cccs2)CC1 | -47.3
24 | O=C(CC1CCCC1)Nc1cc(S(=O)(=O)N2CCOCC2)ccc1O | 4.05
25 | O=C(NC1CCCCC1)c1ccc(S(=O)(=O)N2CCOCC2)cc1 | -2.69
26 | CCC1CCCCN1CCCNC(=O)CNC(=O)c1nn(-c2ccc(OC)cc2)c(=O)c2ccccc12 (centres unmarked) | -31.9
27 | CCOc1cc(CNCCO)c(Cl)cc1OCC(=O)NCCc1ccccc1 | -6.82

Row | Compound | hERG current change (%, negative = inhibition) at 10uM [%]
28 | COc1ccc(O)c(CN2CCN(CCc3ccccc3)C(CCO)C2)c1 (centres unmarked) | -54.6
29 | COc1nc(OC)nc(N2CCC(C(=O)NCc3cccs3)CC2)n1 | -45
30 | O=C(CCCOc1ccc(Cl)cc1Cl)N1CCc2ccccc2C1 | 12
31 | Cc1cc(C(=O)CCl)c(C)n1CCc1ccc(F)cc1 | 27.2
32 | CN(C)CCCC1Sc2ccccc2Sc2ccccc21.O=C(O)C(=O)O (centres unmarked) | -56.1
33 | Cc1ccc(S(=O)(=O)NC(=O)C2CCCCC2)cc1 | 14.3
34 | S=c1[nH]nc(COc2ccccc2)n1/N=C/C=C/c1ccco1 | 3.42
35 | N/C(Cc1ccc([N+](=O)[O-])cc1)=N\OC(=O)C1CCCCC1 | -3.44
36 | Cc1ccc(NC(=O)c2ccc3c(=O)n4c(nc3c2)CCCCC4)cc1F | -24.6
37 | CCOC(=O)Cn1c(=O)oc2cc(S(=O)(=O)N3CCCc4ccccc43)ccc21 | -26.9
38 | COc1ccc(-c2nnc(Nc3ccc(OC)c(C(=O)N4CCCCC4)c3)c3ccccc23)cc1 | -39.3
39 | CCOC(=O)C1CCN(C(=O)c2ccc3c(c2)S(=O)(=O)c2ccccc2C3=O)CC1 | -76.6
40 | Clc1ccc2c(NCc3ccccc3)ccnc2c1 | -45.5
41 | O=C(NCCCc1ccccc1)c1cc(COc2c(F)cccc2F)on1 | -6.23
42 | CC1CCN(CCc2nc3cc(NC(=O)COc4ccccc4)ccc3n2C)CC1 | -68.4
43 | COc1ccccc1C(=O)Nc1c2c(nn1-c1ccc(Cl)cc1)CS(=O)(=O)C2 | 9.63
44 | CCC(C(=O)Nc1cc(C)nn1-c1nc(C)cc(C)n1)c1ccccc1 (centres unmarked) | -67.7
45 | Cc1ccc(C(=O)C2CCN(CC(=O)Nc3ccccc3C)CC2)cc1 | -68.9
46 | CCN1CCN(CCOc2ccccc2-c2ccccc2)CC1.O=C(O)C(=O)O | -32.9
47 | CC(=O)c1ccc(N2CCN(C(=O)C3CCCN(S(=O)(=O)c4c(C)[nH]c(=O)[nH]c4=O)C3)CC2)cc1 (centres unmarked) | 23.4
48 | COc1ccc(CSCCc2n[nH]c(=S)n2-c2ccccc2)cc1 | 20.1
49 | CC(C)[C@@H](C(=O)NC1CCCC1)N1C(=O)N2CCc3c([nH]c4ccccc34)[C@@]2(C)C1=O | -12.4
50 | Fc1ccc(-[n+]2nc(Nc3ccccc3)sc2-c2c3ccccc3cc3ccccc23)cc1.[Cl-] | 18.2
51 | CCN(C(=O)COC(=O)C1=COCCO1)c1ccccc1 | -2.33
52 | O=C(/C=C/c1ccccc1[N+](=O)[O-])NCCCn1ccnc1 | 2.43
53 | O=C1OC(c2ccccc2)=C/C1=C/N1CCOCC1 | 2.28
